# 12-hLO inh: 12-hLO (ALOX12) enzyme inhibition; purified 12-hLO, xylenol orange hydroperoxide absorbance; hit rate 0.12% among 150,000; P18054; Potency, µM (top dose mostly 57.1 µM), without a hit: top-dose activity change, negative = inhibition, hits mostly inhibitors; active = well fitted inhibition curve with a large enough effect; inconclusive = small, poorly fitted or top-dose-only effect; also: potency is read from the fitted curve at half-maximal effect; nearly all actives have a fitted effect of over 55% in size
#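 Purified human 12hLO (150 nM), preincubated 15 min with compound, then 40 uM arachidonic acid for 30 min, room temperature, Hepes pH 7.0 with 0.01% Triton X-100. Hydroperoxide detected by ferrous iron/xylenol orange; 573/405 nm absorbance ratio gives reaction progress.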
# HPGD block: HPGD (human) dehydrogenase inhibition | P15428 | purified HPGD, NADH fluorescence kinetic, PGE2 substrate | Potency, µM, for the others: top-dose activity change, negative = inhibition, usual class: inhibitors | hit rate 4.3% among 150,000 | AID 894; also: potency is read from the fitted curve at half-maximal effect
# Target sequence (P15428 whole entry, looked up): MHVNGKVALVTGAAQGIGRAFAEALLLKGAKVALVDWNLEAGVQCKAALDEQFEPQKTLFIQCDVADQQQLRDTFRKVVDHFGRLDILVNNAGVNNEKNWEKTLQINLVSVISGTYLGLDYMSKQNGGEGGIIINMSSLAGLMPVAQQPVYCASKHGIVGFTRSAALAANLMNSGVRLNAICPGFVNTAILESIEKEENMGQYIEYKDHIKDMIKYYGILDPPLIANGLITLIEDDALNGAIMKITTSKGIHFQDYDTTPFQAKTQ
#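 20 nM HPGD preincubated 15 min at room temperature with compound in 50 mM Tris-HCl pH 8, 0.01% Tween 20. Started with 1 mM NAD+ and 30 uM prostaglandin E2; NADH fluorescence (360/450 nm) read 5 times over 30-s intervals, last minus first.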
# PNC assembly inh: blocks assembly of the perinucleolar compartment; PC3M PTB-GFP, PNC prevalence imaging, 16 h; active compounds read low; activity change (PNC), negative = inhibition, % at 10 µM; hit rate 3.1% among 140,000;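 active = readout at or below -70, meaning at least 70% loss of cells showing the perinucleolar compartment, a nuclear body marking cancer cells; inconclusive = readout between -30 and a set limit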;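 also: plate controls were DMSO wells for no effect and camptothecin positive control wells for full effect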
#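 Read-out is percentage of cells bearing a perinucleolar compartment, from automated 20x imaging of fixed, Hoechst-stained PC3M PTB-GFP cells. Cells were seeded 4 h, then exposed 16 h to compound (23 nl of library stock) in duplicate plates.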
# ALDH1A1 block: blocks purified human ALDH1A1 activity; Potency, µM (top dose mostly 75.3 µM), without a hit: at the highest dose activity, negative = inhibition, hits mostly inhibitors; P00352; Purified ALDH1A1, NADH fluorescence, propionaldehyde substrate; hit rate 7.3% among 220,000;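 also: potency is read from the fitted curve at half-maximal effect; plate controls were no enzyme wells and a reference inhibitor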
# LMNA splice mod: LMNA splicing modulation. HeLa LMNA splicing GFP/RFP minigene ratio, 48 h. Potency, µM (top dose mostly 46.1 µM), inactives show at the highest dose ratio change, negative = inhibition, most hits filed as inhibitors. hit rate 0.01% among 200,000. AID 1487; active = well fitted inhibition curve with a large enough effect in the signal ratio, with a control signal flat, not every such curve was filed as active; inconclusive = small, poorly fitted or top-dose-only effect, or effect the other way, or a change in a side signal; the % refers to the signal ratio; also: potency is read from the fitted curve at half-maximal effect
#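 Read-out is the ratio of GFP to DsRed2 object intensity, acquired by 488 nm laser-scanning cytometry on HeLa lamin A-EGFP minigene reporter cells. Compound incubation 48 hrs at 37 °C in Opti-MEM with 2% FBS; DMSO 0.5% final.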
# * marks the source's active call; other numbers are inactive results; ? = inconclusive; · = not tested or not shown; [ ] = dose if it differs, or a comment. Compounds with a hit are over-represented: about 10% of the library has one in this group of screens. Unless noted, calls follow the shape of the dose curve; as a rule, active = well fitted inhibition curve with a large enough effect (not every such curve was filed as active); inconclusive = small, poorly fitted or top-dose-only effect, or another doubt; inactive = no such curve, though single readings can be large or run the other way. Unless noted, % is scaled to controls: 0 for no effect and ±100 for the full control effect.
SMILES,12-hLO inh,HPGD block,PNC assembly inh,ALDH1A1 block,LMNA splice mod
Cn1cccc1Cc1nnc(SCC(=O)N2CCCCCC2)n1CCc1ccccc1,-1%,-9%,-6,25µM*,-1%
Cc1cc(C)cc(Oc2ccc(NC(=O)C3CC=CCC3C(=O)O)cc2)c1 (centres undefined),·,·,·,2.8µM*,·
COc1ccccc1N1CCN(CCCCN2C(=O)c3ccccc3C2=O)CC1,?,-25%,·,13µM*,-16%
Cc1ccc(-n2ncc3c(NCc4cccnc4)ncnc32)c(C)c1,0%,?,50,?,?
CCOC(=O)c1c(NC(=O)C2CC2)sc(C)c1CC,-1%,?,-24,22µM*,6%
C=CCN1CCc2c(cc(O)c(O)c2Br)[C@H](c2ccccc2)C1,-26%,·,·,·,·
S=C(c1ccc(N2CCOCC2)cc1)N1CCOCC1,-1%,7.9µM*,-3,2.2µM*,10%
S=C(c1ccc(-c2ccc(Cl)c(Cl)c2)o1)N1CCOCC1,-17%,25µM*,5,8.9µM*,6%
CCCc1cc(=O)n2[nH]c(-c3ccc(Br)cc3)cc2n1,6%,-17%,-100*,-1%,?
CNC(=O)[C@]1(C)C[C@H]1[C@H](NC(=O)[C@]1(C)C[C@H]1[C@H](NC(=O)OCc1ccccc1)c1ccccc1)c1ccccc1,-1%,-8%,·,-15%,·
O=C(/C=C/c1ccc(F)cc1)NC(Cc1c[nH]c2ccccc12)C(=O)O (centres undefined),·,·,·,0%,·
COc1ccc(CCCc2n[nH]c(=S)n2C)cc1C,·,·,·,-1%,2%[46 µM]
COc1ccc(OCCC(=O)N2CCCCC2)cc1,-2%,16µM*,3,1%,7%
COc1cc(N(C)C)c([N+](=O)[O-])cc1C(=O)NC(C)CNc1ccc([N+](=O)[O-])cc1Cl (centres undefined),2%,-20%,52,1.6µM*,11%
O=C(/C=C/c1ccc2c(c1)OCO2)Nc1cccnc1,·,·,·,?,-3%[46 µM]
Cc1ccc(C)c(NC(=O)CNS(=O)(=O)c2ccccc2)c1,-1%,-4%,-80*,-1%,-13%
Cc1cnc(CNc2cc(-c3cccc(C#N)c3)ncn2)cn1,·,·,·,?,6%
O=C(N/N=C/C=C\c1ccco1)c1cccs1,·,·,·,28µM*,·
CCCc1cc2c(-c3ccccc3)cc(=O)oc2cc1OCc1ccc(C(=O)O)o1,·,·,·,?,-26%[46 µM]
CCN(CC(=O)Nc1ccc([N+](=O)[O-])cc1OC)CC(=O)NC(C)(C)C,-3%,-10%,-13,7%,?
CCN(CC)c1ccc(CC(=O)NC(C)Cc2ccccc2)cc1 (centres undefined),9%,-19%,-106*,10%,8%
CN1CCN(Cc2c(O)ccc3cc(Br)ccc23)CC1,·,·,·,25µM*,0%[46 µM]
O=C(c1ccncc1)c1ccc(N2CCN(C3CC(=O)N(Cc4cccs4)C3=O)CC2)cc1 (centres undefined),·,·,·,?,2%[46 µM]
Cn1cccc1/C=C1/SC(=O)N(CC(=O)N2CCCC2)C1=O,·,·,·,3%,25%[46 µM]
CCc1ccc(Sc2cc(C(=O)NCc3cccc(OC)c3)c3ccccc3n2)cc1,·,·,·,·,-15%[46 µM]
SMILES,12-hLO inh,HPGD block,PNC assembly inh,ALDH1A1 block,LMNA splice mod
Cc1ccc(CN2CCc3nc(N4CCN(C)CC4)ncc3C2)s1,·,·,·,·,9%[46 µM]
O=C(OCn1ncc(Cl)c(Cl)c1=O)c1ccc(F)cc1,4%,-13%,75,1.1µM*,?
CCNc1ccc(Br)cc(C(=O)/C=C/c2ccc3c(c2)OCO3)c1=O,?,?,-21,18µM*,?
CCOc1nc(S(=O)(=O)c2ccc(C)cc2)c(Cl)s1,-15%,-9%,-10,7%,-4%
CCOC(=O)c1ccc(NC(=S)NNC(=O)C2(C)CC2(Cl)Cl)cc1 (centres undefined),-3%,28µM*,104,10µM*,?
COc1ccc2c(c1)Cc1sc(NC(=O)c3cccs3)nc1-2,?,-24%,?,2.5µM*,?
CC(Oc1ccccc1Cl)c1nnc(N)s1 (centres undefined),4%,-8%,-117*,7%,13%
Cc1ccc(NC(=O)CSc2nnc3ccc4ccccc4n23)cc1,·,·,·,·,-7%[46 µM]
S=C(NCCc1ccncc1)Nc1cccc2ccccc12,·,·,·,9%,·
CNC(=O)c1cc(Cl)c(OC)c(OC)c1,-6%,?,1,22µM*,-7%
Cc1ccc(N=C2NC(=O)/C(=C/c3cn(C)c4ccccc34)S2)cc1C,-5%,-9%,25,0%,2%
CCCc1cc(=O)[nH]c2nnc(SCC(=O)Nc3ccc(OC)cc3)n12,·,·,·,·,2%[46 µM]
CCc1ccc(N2CCn3c2nc2c3c(=O)n(CCc3ccccc3)c(=O)n2C)cc1,·,·,·,·,0%[46 µM]
NCCCCN,-4%,-8%,·,6%,?
CO[C@H]1COC(=O)[C@@H](C)COC(=O)[C@@H](Cc2ccccc2)NC(=O)C/C=C\[C@H]1C,·,·,·,4%[13.5 µM],·
C=CCOc1ccnc(-c2ccccc2)n1,·,·,·,9%,·
Cc1cc(S(=O)(=O)Nc2ccc3[nH]c(=O)sc3c2)ccc1F,·,·,·,·,0%[46 µM]
O=C(NCc1cccs1)c1nc2c(nnn2Cc2ccc(F)cc2)c(=O)[nH]1,-7%,14µM*,-21,-1%,1%
CCN(CC)S(=O)(=O)c1ccc(C(=O)NC2CC(=O)N(c3ccc4c(c3)OCCO4)C2)cc1 (centres undefined),·,·,·,·,18%[46 µM]
O=C(NNc1ccccc1)C(=O)NNS(=O)(=O)c1ccc(CCCl)cc1,·,·,·,6.3µM*,·
O=C(Nc1ccc(N2CCCC2)c(Cl)c1)c1ccc([N+](=O)[O-])cc1,3%,-7%,6,5%,-7%
Cc1cc(C)c(C#N)c(SCC(=O)c2cccs2)n1,1%,16µM*,?,?,6%
O=C(Nc1cccc(F)c1)c1ccccc1,9%,32µM*,-1,2%,5%
